The source of these data is article PMC11006913.

What all share (assay): PBM; 200 nM protein, PBS
Holding throughout (details): dsDNA, one strand shown

For experiment [1], the target named is ALX1 (Homo sapiens, UniProt Q15699 118-204, L144V).
Experiment [2] addresses PROP1 (Homo sapiens, UniProt O75360 56-141).
The target of experiment [3] is PROP1 (Homo sapiens, UniProt O75360 56-141, R99H).
The target in experiment [4] is PROP1 (Homo sapiens, UniProt O75360 56-141, F88S).
Experiment [5] has as its target ALX1 (Homo sapiens, UniProt Q15699 118-204).
Experiment [6] deals with T1, NKX2-6 (Homo sapiens, UniProt A6NCS4 118-204).
T1 sequence: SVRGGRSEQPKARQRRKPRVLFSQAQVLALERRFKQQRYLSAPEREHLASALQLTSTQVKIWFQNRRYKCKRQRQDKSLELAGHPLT

The target of experiment [7] is PRRX1 (Homo sapiens, UniProt P54821 80-166, F113S).
Experiment [8] concerns the target T2, SIX6 (Homo sapiens, UniProt O95475 114-200, L167I).
T2 sequence: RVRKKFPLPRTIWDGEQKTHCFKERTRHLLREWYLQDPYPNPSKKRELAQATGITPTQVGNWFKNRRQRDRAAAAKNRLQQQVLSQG

For experiment [9], the target named is T3, SIX6 (Homo sapiens, UniProt O95475 114-200, L143V).
T3 sequence: T2 sequence with L30V, I54L

The target in experiment [10] is T4, SIX6 (Homo sapiens, UniProt O95475 114-200, H141N).
T4 sequence: T2 sequence with H28N, I54L

Experiment [11] has as its target T5, SIX6 (Homo sapiens, UniProt O95475 114-200, T165P).
T5 sequence: T2 sequence with T52P, I54L

Experiment [12] deals with T6, SIX6 (Homo sapiens, UniProt O95475 114-200, L167M).
T6 sequence: T2 sequence with I54M

The target of experiment [13] is T7, SIX6 (Homo sapiens, UniProt O95475 114-200, L143M).
T7 sequence: T2 sequence with L30M, I54L

The target in experiment [14] is T8, SIX6 (Homo sapiens, UniProt O95475 114-200, L143I).
T8 sequence: T2 sequence with L30I, I54L

The target in experiment [15] is T9, SIX6 (Homo sapiens, UniProt O95475 114-200, T165G).
T9 sequence: T2 sequence with T52G, I54L

Experiment [16] concerns the target T10, SIX6 (Homo sapiens, UniProt O95475 114-200, T139Q).
T10 sequence: T2 sequence with T26Q, I54L

The target in experiment [17] is T11, SIX6 (Homo sapiens, UniProt O95475 114-200, T165A).
T11 sequence: T2 sequence with T52A, I54L

Experiment [18] concerns the target T12, SIX6 (Homo sapiens, UniProt O95475 114-200, L167V).
T12 sequence: T2 sequence with I54V

Experiment [19] deals with T13, SIX6 (Homo sapiens, UniProt O95475 114-200).
T13 sequence: T2 sequence with I54L

Experiment [20] deals with T14, SIX6 (Homo sapiens, UniProt O95475 114-200, T165I).
T14 sequence: T2 sequence with T52I, I54L

Numbering of substitutions follows the chain as printed.

Chain of PROP1 (Homo sapiens, UniProt O75360 56-141, F88S) (O75360 56-141 F88S): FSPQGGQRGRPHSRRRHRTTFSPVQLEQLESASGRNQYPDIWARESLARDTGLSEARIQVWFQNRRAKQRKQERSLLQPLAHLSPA
Chain of PROP1 (Homo sapiens, UniProt O75360 56-141, R99H) (O75360 56-141 R99H): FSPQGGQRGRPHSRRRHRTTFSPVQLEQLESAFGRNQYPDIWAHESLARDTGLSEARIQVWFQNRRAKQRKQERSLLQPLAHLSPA
Chain of PRRX1 (P54821 80-166 F113S): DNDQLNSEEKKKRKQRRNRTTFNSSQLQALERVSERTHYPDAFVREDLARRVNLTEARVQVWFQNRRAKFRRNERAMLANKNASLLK
Chain of ALX1 (Homo sapiens, UniProt Q15699 118-204) (Q15699 118-204): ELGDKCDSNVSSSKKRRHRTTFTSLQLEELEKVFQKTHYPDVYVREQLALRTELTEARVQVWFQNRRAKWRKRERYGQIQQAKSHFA
Chain of PROP1 (Homo sapiens, UniProt O75360 56-141) (O75360 56-141): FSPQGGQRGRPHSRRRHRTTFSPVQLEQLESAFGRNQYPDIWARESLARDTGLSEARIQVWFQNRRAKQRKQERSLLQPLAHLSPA
Chain of ALX1 (Homo sapiens, UniProt Q15699 118-204, L144V) (Q15699 118-204 L144V): as the sequence (Q15699 118-204) above, with L27V counted along it

With CTCATTAA, the binding signal in experiment [1] is 11.5 upbm affinity estimate (log intensity, higher = more binding, comparable within an allelic series); in experiment [2], 11 upbm affinity estimate (log intensity, higher = more binding, comparable within an allelic series); in experiment [3] it was 10.6 upbm affinity estimate (log intensity, higher = more binding, comparable within an allelic series); in experiment [4], 7.48 upbm affinity estimate (log intensity, higher = more binding, comparable within an allelic series); in [5], 12 upbm affinity estimate (log intensity, higher = more binding, comparable within an allelic series).
Consider AGCCTGGG, for which the binding signal in experiment [6] was 8.48 upbm affinity estimate (log intensity, higher = more binding, comparable within an allelic series).
For the sequence TAAATTAA, the binding signal in experiment [7] is 11.2 upbm affinity estimate (log intensity, higher = more binding, comparable within an allelic series); in experiment [1], 11.8 upbm affinity estimate (log intensity, higher = more binding, comparable within an allelic series); in [2] it was 11.2 upbm affinity estimate (log intensity, higher = more binding, comparable within an allelic series); in experiment [3] it was 11 upbm affinity estimate (log intensity, higher = more binding, comparable within an allelic series); in [4], 7.74 upbm affinity estimate (log intensity, higher = more binding, comparable within an allelic series); in [5], 12.4 upbm affinity estimate (log intensity, higher = more binding, comparable within an allelic series).
In the case of CGCAGGCG, the binding signal in [1] is 6.44 upbm affinity estimate (log intensity, higher = more binding, comparable within an allelic series); in experiment [5], 6.49 upbm affinity estimate (log intensity, higher = more binding, comparable within an allelic series).
Take CGTCCCGC: the binding signal in experiment [8] is 8.81 upbm affinity estimate (log intensity, higher = more binding, comparable within an allelic series); in [9], 8.68 upbm affinity estimate (log intensity, higher = more binding, comparable within an allelic series); in experiment [10], 8.86 upbm affinity estimate (log intensity, higher = more binding, comparable within an allelic series); in [11] it was 8.88 upbm affinity estimate (log intensity, higher = more binding, comparable within an allelic series); in [12], 8.79 upbm affinity estimate (log intensity, higher = more binding, comparable within an allelic series); in [13], 8.75 upbm affinity estimate (log intensity, higher = more binding, comparable within an allelic series). In addition, the binding signal is 8.79 upbm affinity estimate (log intensity, higher = more binding, comparable within an allelic series) in [14]; 8.8 upbm affinity estimate (log intensity, higher = more binding, comparable within an allelic series) in experiment [15]; 8.84 upbm affinity estimate (log intensity, higher = more binding, comparable within an allelic series) in [16]; 8.8 upbm affinity estimate (log intensity, higher = more binding, comparable within an allelic series) in experiment [17]; 8.87 upbm affinity estimate (log intensity, higher = more binding, comparable within an allelic series) in [18]; 6.64 upbm affinity estimate (log intensity, higher = more binding, comparable within an allelic series) in [2]. For the same sequence, the binding signal in [19] is 8.76 upbm affinity estimate (log intensity, higher = more binding, comparable within an allelic series); in experiment [3], 6.65 upbm affinity estimate (log intensity, higher = more binding, comparable within an allelic series); in experiment [20] it was 8.78 upbm affinity estimate (log intensity, higher = more binding, comparable within an allelic series); in [4], 6.67 upbm affinity estimate (log intensity, higher = more binding, comparable within an allelic series).
Regarding GACTCGGC, in [6], the binding signal was 9.17 upbm affinity estimate (log intensity, higher = more binding, comparable within an allelic series).
On to CGGGAGAG, for which the binding signal in experiment [1] is 6.33 upbm affinity estimate (log intensity, higher = more binding, comparable within an allelic series); in experiment [5], 6.23 upbm affinity estimate (log intensity, higher = more binding, comparable within an allelic series).
GGCCCCCC: the binding signal in experiment [8] is 8.65 upbm affinity estimate (log intensity, higher = more binding, comparable within an allelic series); in [9], 8.57 upbm affinity estimate (log intensity, higher = more binding, comparable within an allelic series); in experiment [10], 8.65 upbm affinity estimate (log intensity, higher = more binding, comparable within an allelic series); in [11], 8.56 upbm affinity estimate (log intensity, higher = more binding, comparable within an allelic series); in experiment [12] it was 8.73 upbm affinity estimate (log intensity, higher = more binding, comparable within an allelic series); in experiment [13], 8.77 upbm affinity estimate (log intensity, higher = more binding, comparable within an allelic series). Further, the binding signal was 8.57 upbm affinity estimate (log intensity, higher = more binding, comparable within an allelic series) in experiment [14]; 8.61 upbm affinity estimate (log intensity, higher = more binding, comparable within an allelic series) in experiment [15]; 8.85 upbm affinity estimate (log intensity, higher = more binding, comparable within an allelic series) in experiment [16]; 8.73 upbm affinity estimate (log intensity, higher = more binding, comparable within an allelic series) in experiment [17]; 8.56 upbm affinity estimate (log intensity, higher = more binding, comparable within an allelic series) in experiment [18]; 8.69 upbm affinity estimate (log intensity, higher = more binding, comparable within an allelic series) in experiment [19]. For the same sequence, the binding signal in experiment [20] was 8.78 upbm affinity estimate (log intensity, higher = more binding, comparable within an allelic series).
On to GCCGCTCC, for which the binding signal is 9.16 upbm affinity estimate (log intensity, higher = more binding, comparable within an allelic series) in experiment [8]; 8.94 upbm affinity estimate (log intensity, higher = more binding, comparable within an allelic series) in [9]; 9.15 upbm affinity estimate (log intensity, higher = more binding, comparable within an allelic series) in experiment [10]; 8.87 upbm affinity estimate (log intensity, higher = more binding, comparable within an allelic series) in [11]; 9.07 upbm affinity estimate (log intensity, higher = more binding, comparable within an allelic series) in [12]; 9.12 upbm affinity estimate (log intensity, higher = more binding, comparable within an allelic series) in experiment [13]. In addition, the binding signal in [14] is 8.99 upbm affinity estimate (log intensity, higher = more binding, comparable within an allelic series); in experiment [15], 9.14 upbm affinity estimate (log intensity, higher = more binding, comparable within an allelic series); in [16], 9.17 upbm affinity estimate (log intensity, higher = more binding, comparable within an allelic series); in experiment [17] it was 9.12 upbm affinity estimate (log intensity, higher = more binding, comparable within an allelic series); in experiment [18], 9.06 upbm affinity estimate (log intensity, higher = more binding, comparable within an allelic series); in experiment [19] it was 9.12 upbm affinity estimate (log intensity, higher = more binding, comparable within an allelic series). The binding signal in experiment [20] was 9.09 upbm affinity estimate (log intensity, higher = more binding, comparable within an allelic series).
As for ATTATTAA, the binding signal in experiment [7] is 11 upbm affinity estimate (log intensity, higher = more binding, comparable within an allelic series).
Consider CTAATGAC, for which the binding signal in experiment [6] is 11.7 upbm affinity estimate (log intensity, higher = more binding, comparable within an allelic series).
With AGTCATTA, the binding signal in [7] is 10.4 upbm affinity estimate (log intensity, higher = more binding, comparable within an allelic series).
In the case of GCGCAGCC, the binding signal in [8] is 8.75 upbm affinity estimate (log intensity, higher = more binding, comparable within an allelic series); in [9] it was 8.82 upbm affinity estimate (log intensity, higher = more binding, comparable within an allelic series); in [10] it was 8.75 upbm affinity estimate (log intensity, higher = more binding, comparable within an allelic series); in experiment [11] it was 8.87 upbm affinity estimate (log intensity, higher = more binding, comparable within an allelic series); in experiment [12] it was 8.77 upbm affinity estimate (log intensity, higher = more binding, comparable within an allelic series); in [13] it was 8.72 upbm affinity estimate (log intensity, higher = more binding, comparable within an allelic series). Further, the binding signal in [14] is 8.74 upbm affinity estimate (log intensity, higher = more binding, comparable within an allelic series); in experiment [15], 8.7 upbm affinity estimate (log intensity, higher = more binding, comparable within an allelic series); in experiment [16], 8.82 upbm affinity estimate (log intensity, higher = more binding, comparable within an allelic series); in experiment [1], 6.42 upbm affinity estimate (log intensity, higher = more binding, comparable within an allelic series); in experiment [17], 8.78 upbm affinity estimate (log intensity, higher = more binding, comparable within an allelic series); in [18], 8.72 upbm affinity estimate (log intensity, higher = more binding, comparable within an allelic series). Also, the binding signal is 8.73 upbm affinity estimate (log intensity, higher = more binding, comparable within an allelic series) in experiment [19]; 8.7 upbm affinity estimate (log intensity, higher = more binding, comparable within an allelic series) in experiment [20]; 6.41 upbm affinity estimate (log intensity, higher = more binding, comparable within an allelic series) in [5].
As to CCTCATTA, the binding signal in experiment [7] was 10.7 upbm affinity estimate (log intensity, higher = more binding, comparable within an allelic series).
Regarding ACTAATGG, the binding signal in [2] is 9.71 upbm affinity estimate (log intensity, higher = more binding, comparable within an allelic series); in experiment [3], 9.39 upbm affinity estimate (log intensity, higher = more binding, comparable within an allelic series); in experiment [4], 7.3 upbm affinity estimate (log intensity, higher = more binding, comparable within an allelic series).
